In all, about 39,000 compounds went through this assay and about 3,300 (8.5%) were called active. The full list was thinned out, with actives kept by preference.

Among the data in the antibiotic and cytotoxicity screens of Wong et al. (2023) are cytotoxicity call values, retold here.

For this assay, the system named is HepG2. Kind of assay: cytotoxicity call (relative viability < 0.9). The settings on record: 10 µM.
For the molecule `C=C1[C@@H]2[C@H]3OC(=O)[C@@H](C)[C@@H]3[C@@H](O[C@@H]3O[C@H](CO)[C@@H](O)[C@H](O)[C@H]3O)CC(=C)[C@@H]2C[C@@H]1O`, the cytotoxicity call is “inactive”. Take `COc1ccc(S(=O)(=O)N(C)C[C@H]2OCc3cnnn3CCCC(=O)N([C@H](C)CO)C[C@H]2C)cc1`: the cytotoxicity call is “inactive”. Consider `C[C@@H]1CN([C@H](C)CO)C(=O)c2cc(NC(=O)Nc3ccc(C(F)(F)F)cc3)ccc2O[C@@H](C)CCCCO[C@@H]1CN(C)C(=O)NC1CCCCC1`, for which the cytotoxicity call was “inactive”. `COc1ccc(NC(=O)N(C)C[C@H]2OCCCC[C@@H](C)Oc3ccc(NC(=O)Cc4ccccc4)cc3C(=O)N([C@@H](C)CO)C[C@H]2C)cc1`: the cytotoxicity call is “inactive”. In the case of `COc1cccc([C@@H](N)c2ccccc2)c1`, the cytotoxicity call is “inactive”. The value for `Cc1ccccc1-c1ccc2c(c1)O[C@@H](CN(C)C(=O)Nc1ccc(C(F)(F)F)cc1)[C@H](C)CN([C@H](C)CO)S2(=O)=O` was “inactive”; that for `C[C@H]1CN([C@@H](C)CO)C(=O)Cc2cc(NC(=O)c3ccncc3)ccc2O[C@H]1CN(C)Cc1ccncc1` was “inactive”; that for `C[C@H]1CN([C@@H](C)CO)C(=O)c2cc(NC(=O)c3ccncc3)ccc2O[C@H]1CN(C)S(=O)(=O)c1cccs1` was “inactive”. Regarding `COc1ccccc1CNC(=O)C[C@@H]1CC[C@H]2[C@@H](COC[C@H](O)CN2C(=O)Nc2ccc(F)cc2)O1`, the cytotoxicity call was “inactive”. For the molecule `COc1ccc(C#Cc2ccc3c(c2)[C@H]2[C@H](CCN2C(=O)Nc2ccc(C(F)(F)F)cc2)[C@@H](CO)N3C)cc1`, the cytotoxicity call was “inactive”. On to `O=C(C[C@H]1CC[C@H]2[C@@H](COC[C@@H](O)CN2S(=O)(=O)c2cccc(Cl)c2)O1)NCc1ccc2c(c1)OCO2`, for which the cytotoxicity call was “inactive”.

`O=C(C[C@H]1CC[C@H]2[C@@H](COC[C@H](O)CN2Cc2cc(F)ccc2F)O1)N[C@@H]1CCN(Cc2ccccc2)C1`: the cytotoxicity call is “inactive”. With `CN1CCN(C(=O)C[C@H]2CC[C@H]3[C@H](COc4ccc(NC(=O)c5cscn5)cc4C(=O)N3C)O2)CC1`, the cytotoxicity call is “inactive”. For the molecule `C[C@H]1CN([C@@H](C)CO)C(=O)c2cc(NC(=O)Cc3ccccc3)ccc2O[C@@H]1CN(C)C(=O)Nc1ccc(C(F)(F)F)cc1`, the cytotoxicity call was “inactive”. `C[C@@H]1CCCCO[C@H](CN(C)Cc2ccc(C(F)(F)F)cc2)[C@H](C)CN([C@@H](C)CO)C(=O)c2cc(NC(=O)Nc3ccc(C(F)(F)F)cc3)ccc2O1`: the cytotoxicity call is “active”. For the molecule `C[C@@H]1CN([C@@H](C)CO)C(=O)c2cccc(NS(=O)(=O)c3ccc(F)cc3)c2O[C@@H]1CN(C)CC1CC1`, the cytotoxicity call is “inactive”. Consider `C[C@@H]1CCCCO[C@H](CN(C)C(=O)NC2CCCCC2)[C@H](C)CN([C@@H](C)CO)C(=O)c2cc(NC(=O)Nc3ccc(C(F)(F)F)cc3)ccc2O1`, for which the cytotoxicity call was “inactive”. As to `C[C@@H]1CCCCO[C@@H](CN(C)Cc2ccc(Cl)c(Cl)c2)[C@@H](C)CN([C@H](C)CO)C(=O)c2cc(NS(C)(=O)=O)ccc2O1`, the cytotoxicity call was “inactive”.

For `C[C@@H]1CN([C@@H](C)CO)C(=O)c2cc(NS(=O)(=O)c3ccc(Cl)cc3)ccc2O[C@@H](C)CCCCO[C@@H]1CN(C)C(=O)Nc1ccc(F)cc1`, the cytotoxicity call was “inactive”.

As to `C[C@@H]1CCCCO[C@@H](CN(C)Cc2ccc(C(F)(F)F)cc2)[C@@H](C)CN([C@H](C)CO)C(=O)c2cc(NC(=O)Cc3ccccc3)ccc2O1`, the cytotoxicity call is “active”. For the molecule `C[C@H](CO)N1C[C@H](C)[C@H](CN(C)Cc2ccc(Oc3ccccc3)cc2)Oc2c(NC(=O)C3CCCCC3)cccc2C1=O`, the cytotoxicity call was “inactive”.

For `Cc1noc(C)c1S(=O)(=O)Nc1ccc2c(c1)C(=O)N([C@@H](C)CO)C[C@H](C)[C@H](CN(C)C(=O)Nc1cccc3ccccc13)OCCCC[C@H](C)O2`, the cytotoxicity call was “inactive”.

Regarding `CN1N=C(C(N)=O)CCC1=O`, the cytotoxicity call is “inactive”. `COc1ccc(NC(=O)Nc2ccc3c(c2)C(=O)N([C@@H](C)CO)C[C@@H](C)[C@H](CN(C)S(=O)(=O)c2ccc(C)cc2)OCCCC[C@@H](C)O3)cc1`: the cytotoxicity call was “inactive”. Take `C[C@@H]1CCCCO[C@H](CN(C)C(=O)Cc2ccccc2)[C@H](C)CN([C@@H](C)CO)C(=O)c2cc(NS(=O)(=O)c3ccc(Cl)cc3)ccc2O1`: the cytotoxicity call is “inactive”. As to `C=CCOC(=O)N(C)C[C@H]1OCCCC[C@H](C)Oc2ccc(NC(=O)Nc3ccccc3)cc2C(=O)N([C@@H](C)CO[Si](C)(C)C(C)(C)C)C[C@H]1C`, the cytotoxicity call was “active”. `C[C@@H]1CCCCO[C@@H](CN(C)C(=O)Nc2cccc3ccccc23)[C@@H](C)CN([C@H](C)CO)C(=O)c2cc(NS(=O)(=O)c3cn(C)cn3)ccc2O1`: the cytotoxicity call is “inactive”. With `C/C(C[P+](c1ccccc1)(c1ccccc1)c1ccccc1)=N\NC(=O)CCCCCC(=O)Nc1ccccc1O`, the cytotoxicity call is “inactive”.

Turning to `C=CC[C@H](CC(=O)N(CCO)Cc1ccccc1)C(=O)N[C@H](COC(=O)[C@@H](CC=C)Cc1ccc(F)cc1)Cc1c[nH]c2ccccc12`, the cytotoxicity call was “inactive”.

As to `C[C@@H]1CN([C@H](C)CO)C(=O)Cc2cc(NC(=O)NC3CCCCC3)ccc2O[C@H]1CN(C)Cc1ccc(-c2ccccc2)cc1`, the cytotoxicity call was “active”. In the case of `C[C@@H]1CN([C@@H](C)CO)C(=O)c2cc(NS(=O)(=O)c3cccs3)ccc2O[C@@H](C)CCCCO[C@H]1CN(C)Cc1ccccc1`, the cytotoxicity call was “active”. As for `C[C@H]1CN([C@@H](C)CO)C(=O)c2cccc(NS(=O)(=O)c3ccc(Cl)cc3)c2O[C@H]1CN(C)Cc1ccc(Oc2ccccc2)cc1`, the cytotoxicity call is “inactive”. `Cc1ccc(S(=O)(=O)Nc2ccc3c(c2)CC(=O)N([C@H](C)CO)C[C@@H](C)[C@@H](CN(C)Cc2ccc(Oc4ccccc4)cc2)O3)cc1`: the cytotoxicity call is “active”. `C[C@@H]1CCCCO[C@@H](CN(C)Cc2ccc(Cl)c(Cl)c2)[C@H](C)CN([C@H](C)CO)C(=O)c2cc(NS(=O)(=O)c3ccc(Cl)cc3)ccc2O1`: the cytotoxicity call was “active”. Regarding `COCCNC(=O)C[C@H]1C[C@@H]2c3cc(NS(C)(=O)=O)ccc3O[C@@H]2[C@H](CO)O1`, the cytotoxicity call was “inactive”. The result for `CCCCc1oc2ccccc2c1C(=O)c1cc(I)c(OCCN(CC)CC)c(I)c1.Cl` reads “active”; that for `COC(=O)c1c2oc(c1C(=O)OC)C(=O)N[C@@H](Cc1ccccc1)Cn1cc(nn1)CNC(=O)[C@@H](Cc1ccccc1)NC(=O)N[C@@H](CO)CC2`, “inactive”; that for `C[C@@H]1CCCCO[C@H](CN(C)Cc2ccc(Cl)c(Cl)c2)[C@@H](C)CN([C@@H](C)CO)C(=O)c2cc(NC(=O)NC3CCCCC3)ccc2O1`, “inactive”.

For the molecule `C[C@@H]1CN([C@H](C)CO)C(=O)c2cc(NC(=O)Nc3ccc(F)cc3)ccc2O[C@H]1CN(C)CC1CCCCC1`, the cytotoxicity call was “inactive”. Take `Cc1noc(C)c1S(=O)(=O)Nc1cccc2c1O[C@H](CN(C)C(=O)NC(C)C)[C@H](C)CN([C@@H](C)CO)C2=O`: the cytotoxicity call is “inactive”. Turning to `C[C@@H]1CN([C@H](C)CO)C(=O)c2cccc(NC(=O)Nc3ccccc3)c2O[C@H]1CN(C)Cc1ccc(C(F)(F)F)cc1`, the cytotoxicity call was “active”.
